Test results as given in PubChem BioAssay AID1159580 (chemical genetic matrix, 2015).
Several values for one entry are separate records, joined by “and”; a condition that tells them apart may be missing. Identical values can stand only once. Among all 5,500 compounds or so, about 2,000 (36%) were called active. Another 18% or so got no clear call; they are omitted. Rule as the data show it: active = normalized growth mostly below about 0.91 (no sharp cut-off); inconclusive = no clear call, values can overlap the other calls; inactive = mostly above about 0.92. The list shows a part of the results.

Assay: chemical genetic growth profiling, strain panel (AID 1159580);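 also: tested at 20 µM; growth read once vehicle control cultures reached saturation at 30 °C; 1 = growth at the plate median or of vehicle wells; lower values mean less growth of the strain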
Conditions: S. cerevisiae deletion strains, growth OD

Measured: normalized growth

Cn1c(=O)[nH]c2ncn(C)c2c1=O
inactive: locus YAL013W, strain DEP1, stronger effect = lower value 1.01 | locus YAL021C, strain ccr4, stronger effect = lower value 1.06 | locus YAL026C, strain drs2, stronger effect = lower value 0.985 | locus YAL030W, strain snc1, stronger effect = lower value 0.981 | locus YAL040C, strain CLN3, stronger effect = lower value 0.958 | locus YBL061C, strain skt5, stronger effect = lower value 0.99 | locus YBR009C, strain hhf1, stronger effect = lower value 0.995 | locus YBR021W, strain FUR4, stronger effect = lower value 1.04 | locus YBR023C, strain chs3, stronger effect = lower value 1 | locus YBR171W, strain sec66, stronger effect = lower value 0.95 | locus YBR229C, strain ROT2, stronger effect = lower value 1.01 | locus YBR231C, strain swc5, stronger effect = lower value 0.962 | locus YBR279W, strain paf1, stronger effect = lower value 0.993 | locus YCL011C, strain gbp2, stronger effect = lower value 0.966 | locus YCL016C, strain dcc1, stronger effect = lower value 1.03 | locus YCL029C, strain bik1, stronger effect = lower value 0.996 | locus YCL061C, strain MRC1 (second series), stronger effect = lower value 1.01 | locus YCL061C, strain MRC1, stronger effect = lower value 0.995 | locus YCL069W, strain vba3, stronger effect = lower value 0.968 | locus YCR088W, strain abp1, stronger effect = lower value 0.966 | locus YDL005C, strain med2, stronger effect = lower value 0.962 | locus YDL035C, strain GPR1, stronger effect = lower value 1.02 | locus YDL040C, strain nat1, stronger effect = lower value 0.962 | locus YDL074C, strain BRE1, stronger effect = lower value 1.05 | locus YDL101C, strain DUN1, stronger effect = lower value 1.01 | locus YDL134C, strain PPH21, stronger effect = lower value 1.02 | locus YDL185W, strain tfp1, stronger effect = lower value 0.996 | locus YDL192W, strain arf1, stronger effect = lower value 0.993 | locus YDR001C, strain nth1, stronger effect = lower value 0.968 | locus YDR069C, strain doa4, stronger effect = lower value 0.949 | locus YDR101C, strain arx1, stronger effect = lower value 1 | locus YDR137W, strain rgp1, stronger effect = lower value 0.988 | locus YDR150W, strain NUM1, stronger effect = lower value 1.02 and 0.997 | locus YDR159W, strain sac3, stronger effect = lower value 0.939 | locus YDR162C, strain NBP2, stronger effect = lower value 1 | locus YDR195W, strain ref2 0.95 | locus YDR297W, strain sur2, stronger effect = lower value 0.959 | locus YDR318W, strain mcm21, stronger effect = lower value 0.992 | locus YDR334W, strain swr1, stronger effect = lower value 0.975 | locus YDR335W, strain msn5, stronger effect = lower value 0.978 | locus YDR363W, strain ESC2, stronger effect = lower value 1.01 | locus YDR388W, stronger effect = lower value 0.989 | locus YDR392W, strain spt3, stronger effect = lower value 0.937 | locus YDR502C, strain sam2, stronger effect = lower value 0.993 | locus YEL003W, strain gim4, stronger effect = lower value 0.972 | locus YEL037C, strain rad23, stronger effect = lower value 0.968 | locus YEL061C, strain CIN8 (second series), stronger effect = lower value 0.959 | locus YEL061C, strain CIN8, stronger effect = lower value 1.01 | locus YER002W, strain NOP16, stronger effect = lower value 1.01 | locus YER015W, strain faa2, stronger effect = lower value 0.98 | locus YER016W, strain bim1, stronger effect = lower value 0.967 | locus YER110C, stronger effect = lower value 0.996 | locus YER111C, strain swi4, stronger effect = lower value 0.98 | locus YER155C, strain BEM2 (second series), stronger effect = lower value 0.959 | locus YER155C, strain BEM2, stronger effect = lower value 1.02 | locus YER167W, strain BCK2, stronger effect = lower value 1.01 | locus YFR010W, strain ubp6, stronger effect = lower value 0.962 | locus YGL078C, strain dbp3, stronger effect = lower value 0.989 | locus YGL086W, strain mad1, stronger effect = lower value 1 | locus YGL167C, strain pmr1, stronger effect = lower value 0.982 | locus YGL173C, strain kem1, stronger effect = lower value 0.97 | locus YGL227W, strain vid30, stronger effect = lower value 0.967 | locus YGL240W, strain doc1, stronger effect = lower value 0.958 | locus YGL248W, strain PDE1, stronger effect = lower value 1.01 | locus YGL253W, strain hxk2, stronger effect = lower value 0.958 | locus YGR078C, strain PAC10, stronger effect = lower value 1.02 and 0.978 | locus YGR135W, strain pre9, stronger effect = lower value 0.992 | locus YGR229C, strain SMI1, stronger effect = lower value 1.02 | locus YGR252W, strain gcn5, stronger effect = lower value 0.981 | locus YHR013C, strain ard1, stronger effect = lower value 0.986 | locus YHR027C, strain rpn1, stronger effect = lower value 0.98 | locus YHR030C, strain SLT2, stronger effect = lower value 1 | locus YHR079C, strain IRE1 (second series), stronger effect = lower value 0.987 | locus YHR094C, strain hxt1, stronger effect = lower value 0.992 | locus YHR129C, strain ARP1, stronger effect = lower value 1.02 | locus YHR142W, strain chs7, stronger effect = lower value 0.987 | locus YHR200W, strain rpn10, stronger effect = lower value 0.993 | locus YIL066C, strain RNR3, stronger effect = lower value 1.01 | locus YIL073C, strain SPO22, stronger effect = lower value 1 | locus YIL125W, strain kgd1, stronger effect = lower value 0.994 | locus YIR030C, strain dcg1, stronger effect = lower value 1 | locus YJL092W, strain hpr5, stronger effect = lower value 0.971 | locus YJL095W, strain BCK1 (second series), stronger effect = lower value 0.973 | locus YJL095W, strain BCK1, stronger effect = lower value 1.02 | locus YJL115W, strain asf1, stronger effect = lower value 0.969 | locus YJL129C, strain trk1, stronger effect = lower value 0.967 | locus YJL134W, strain LCB3, stronger effect = lower value 1 | locus YJL154C, strain vps35, stronger effect = lower value 0.969 | locus YJL164C, strain tpk1, stronger effect = lower value 1 | locus YJL166W, strain qcr8, stronger effect = lower value 0.972 | locus YJL168C, strain set2, stronger effect = lower value 0.99 | locus YJL187C, strain SWE1 (second series), stronger effect = lower value 1.01 | locus YJL187C, strain SWE1, stronger effect = lower value 0.986
